Results published in PubChem BioAssay AID1209 (Sanford-Burnham Center for Chemical Genomics, 2008).
About 810 (0.43%) of roughly 190,000 compounds were called active. Shown is part of a subset that was picked to be rich in actives. Unmarked numbers belong to inactive results. Rule as the data show it: active = inhibition above about 50%; inactive = the rest.

biological target: Mannose-6-phosphate isomerase (Homo sapiens) (UniProt P34949); experiment: MPI enzyme activity inhibition – biochemical, fluorescence intensity, coupled assay, primary screen (AID 1209); settings: purified PMI enzyme, at 20 µM, stronger effect = higher value;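 also: plate controls were DMSO vehicle for no effect and wells lacking substrate for full effect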
Sequence (P34949 whole entry, looked up): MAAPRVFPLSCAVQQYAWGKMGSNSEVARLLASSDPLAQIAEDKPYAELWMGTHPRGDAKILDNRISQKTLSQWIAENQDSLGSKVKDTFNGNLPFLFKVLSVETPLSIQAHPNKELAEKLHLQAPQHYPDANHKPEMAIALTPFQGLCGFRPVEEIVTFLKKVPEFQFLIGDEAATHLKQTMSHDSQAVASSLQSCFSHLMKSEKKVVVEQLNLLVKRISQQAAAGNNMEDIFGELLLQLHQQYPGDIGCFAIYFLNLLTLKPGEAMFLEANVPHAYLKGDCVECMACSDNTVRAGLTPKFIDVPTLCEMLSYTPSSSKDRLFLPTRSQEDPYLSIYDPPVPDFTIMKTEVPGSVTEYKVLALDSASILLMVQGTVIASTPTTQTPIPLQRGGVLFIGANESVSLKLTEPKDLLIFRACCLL

Row | SMILES | inhibition
1 | O=C(Nc1ccc2c(c1)OCCO2)c1ccc2ccccc2n1 | -3.6%
2 | Oc1cccc(C=NCc2ccccc2)c1O | 49.6%
3 | COc1ccc(C(=O)CNc2ccccc2CO)cc1 | -10.5%
4 | CC(C)(C)c1nn(-c2ccccc2)c2nc(Cl)c(C=O)cc12 | -1.5%
5 | COc1ccc(-c2oc(NC(=O)CSc3nncn3C)c(C#N)c2-c2ccc(OC)cc2)cc1 | 7.6%
6 | Cc1ccc(C(=O)c2c(NC(=O)c3ccccc3C)sc(C)c2C)cc1 | 12.9%
7 | CC(C)CCn1c(=O)c(C(=O)N/N=C/c2cccc(F)c2)c(O)c2ccccc21 | -3.7%
8 | N#CC1=C2SCN(Cc3ccco3)CN2C(=O)CC1c1cccc2ccccc12 (stereo not drawn) | 55% (active)
9 | Cc1ccc(-n2c(=S)[nH]c3sc4c(c3c2=O)CCc2ccccc2-4)cc1 | 10.4%
10 | C[n+]1ccccc1C1CCCC/C1=N\NC(N)=S (stereo not drawn) | 64.5% (active)
11 | COc1ccc(NC(=O)c2ccc(S(=O)(=O)N3CCOCC3)cc2)c(OC)c1 | 7.2%
12 | O=c1c2ccccc2sn1-c1ccccc1 | 87.2% (active)
13 | CCc1ccc(NC(=S)NCc2ccccc2)cc1 | -2.6%
14 | CCn1cc(C(=O)OCC(=O)c2cc(C)n(-c3cccc(C(F)(F)F)c3)c2C)c(=O)c2ccc(C)nc21 | -6.6%
15 | O=C(c1ccco1)N1CCn2c1nc1ccccc12 | -7.1%
16 | Cc1ccc(NCc2ccc(O)c3ncccc23)cc1 | 50.8% (active)
17 | O=C(Nc1ccccc1NC(=O)NC1CCCCC1)NC1CCCCC1 | 6%
18 | CCCCCCCCc1nnc(NC(=O)c2ccco2)s1 | 2.7%
19 | O=C(c1cnn2c(C(F)F)cc(C3CC3)nc12)N1CCOCC1 | 53.1% (active)
20 | COc1ccc(N2CCC(CNC(=O)Nc3cccc(OC)c3)C2)cc1 (stereo not drawn) | 70% (active)
21 | Cc1ccccc1N=Cc1c(O)n(-c2nccs2)c(=O)c2ccccc12 | 0.5%
22 | O=C(COc1ccc(Cl)cc1)NCc1nnc(SCC(=O)N2CCCCCC2)o1 | 3.1%

Row | SMILES | inhibition
23 | Cc1ccc(O)c(/C=N/NC(=O)c2[nH]ncc2Br)c1 | -11.3%
24 | Cc1ccc(-c2nnc(N3CCN(c4ccccn4)CC3)c3ccccc23)cc1 | 10.5%
25 | O=C(c1ccccc1)C(C(=O)N1CCc2ccccc2C1)n1ccccc1=O (stereo not drawn) | 8.6%
26 | COC(=O)Cc1cc(=O)n(-c2ccccc2)[nH]1 | 11%
27 | Cc1ccc2c(C(=O)CN3CCN(c4ccccc4)CC3)c(C)[nH]c2c1 | -4.7%
28 | O=C(CCN1CCCC1Cc1ccccc1)c1ccc2c(c1)OCCO2 (stereo not drawn) | 50.8% (active)
29 | CCc1ccc(NC(=O)c2cc(C)on2)cc1 | 6.1%
30 | COc1ccc(N2CCC(CNC(=S)Nc3cccc(OC)c3)C2)cc1 (stereo not drawn) | 29.7%
31 | COc1ccc2[nH]c(=O)c(CN(Cc3cccs3)C(=S)Nc3ccccc3)cc2c1 | 22.8%
32 | O=C(CN1C(=O)c2ccccc2C1=O)Nc1cccc(S(=O)(=O)Nc2ccccc2Cl)c1 | 12.3%
33 | CN(C)c1ccc(N=Cc2ccco2)cc1 | 44.6%
34 | CN1CCN(C(c2cccnc2)c2ccc3cccnc3c2O)CC1 (stereo not drawn) | 39.6%
35 | COc1ccc(C(=O)Nc2ccc(Cl)c(S(=O)(=O)Nc3ccccc3OC)c2)cc1 | 16.8%
36 | CCNS(=O)(=O)c1ccc(NC(=S)NCc2ccco2)cc1 | 35.3%
37 | COC(=O)[C@@H](NC(=O)N(C1CCCCC1)C1CCCCC1)C(C)C | -2.2%
38 | Cc1ccc(NS(=O)(=O)c2cc(NC(=O)c3ccc4c(c3)NC(=O)CS4)ccc2C)c(C)c1 | 41.1%
39 | COC(=O)c1ccc2c(=O)n(-c3ccccc3F)c(=S)[nH]c2c1 | -15.3%
40 | Cc1nc2ccccc2c(=O)n1/N=C/c1cn(-c2ccccc2)nc1-c1cccs1 | -10.8%
41 | CCOc1cc(C(=S)N2CCOCC2)ccc1OC | 3.4%
42 | CCOC(=O)N1CCN(C(=O)CSc2ccc(-c3ccc(OC)cc3)nn2)CC1 | -0.8%
43 | CCOC(=O)Cc1csc(NC(=O)NC2(C(F)(F)F)Oc3ccc(Cl)cc3O2)n1 (stereo not drawn) | 51.8% (active)
44 | COC(=O)c1ccc(C2C(Oc3ccccc3)C(=O)N2CCc2ccc(OC)c(OC)c2)cc1 (stereo not drawn) | -2.9%

Row | SMILES | inhibition
45 | COCCN(CCOC)S(=O)(=O)c1ccc(C(=O)Nc2nnc(COC)o2)cc1 | -8.8%
46 | CN(c1ccccc1)S(=O)(=O)c1cccc(C(=O)NNC(=O)c2ccccc2)c1 | 7.8%
47 | CC1=CC(=O)C=C(C)C1=NOC(=O)/C=C\c1ccccc1 | 17.8%
48 | COc1cccc(N2CCN(Cc3ccsc3)CC2)c1 | -5.2%
49 | O=C(N/N=C/c1ccccc1)c1[nH]c2ccc(Br)cc2c1-c1ccccc1 | 15.4%
50 | COc1ccc(C(=O)c2coc(-c3ccccc3C(=O)O)c2C(=O)O)cc1 | -8.2%
51 | COC(=O)/C=c1/sc2nc3ccccc3n2c1=O | 75.6% (active)
52 | CCN(CC)S(=O)(=O)c1cccc(C(=O)N/N=C/c2cccc(O)c2O)c1 | 20%
53 | NS(=O)(=O)c1ccc(NC(=O)COC(=O)/C=C/c2ccc([N+](=O)[O-])cc2)cc1 | -1.2%
54 | CCOC(=O)N1CCN(C(=O)C2CCN(S(=O)(=O)N(CC)CC)CC2)CC1 | -12%
55 | C=CCn1c(SCC(=O)N2N=C(c3ccco3)CC2c2ccco2)nnc1-c1ccncc1 (stereo not drawn) | 57.4% (active)
56 | COc1cc(NC(=O)CN2C(=O)CN(C)C2=O)c(C)cc1[N+](=O)[O-] | -9.8%
57 | Cc1cc([N+](=O)[O-])nn1CC(=O)Nc1sc2c(c1C(N)=O)CCCC2 | 10.8%
58 | C/C(=C\C(=O)Nc1nccs1)c1ccccc1 | 9.8%
59 | CC1=CC(C)(C)Nc2ccc(OC(=O)CN3C(=O)CCC3=O)cc21 | 22%
60 | O=C(CSc1nnnn1-c1cccc2ccccc12)NC(C(=O)O)(c1ccccc1)c1ccccc1 | -9.3%
61 | Cc1cccc(S(=O)(=O)Nc2cccc3c2C(=O)c2ccccc2-3)c1 | 10.6%
62 | COc1c(Cl)cc(Cl)cc1C(=O)Nc1ccc(NC(C)=O)cc1 | 7.9%
63 | COc1ccc(S(=O)(=O)N2CCCC(C(=O)NCc3ccccn3)C2)cc1 (stereo not drawn) | 14%
64 | Cc1ccc(NC(=S)Nc2cccc3cnccc23)cc1 | 80.1% (active)
65 | CCOc1ccc(C(=S)N2CCOCC2)cc1OCC | -6.6%
66 | COC1=C(OC)C(=O)C(CCCCCCCCCCO)=C(C)C1=O | 53.5% (active)

Row | SMILES | inhibition
67 | O=C(O)CNC(=O)CC1S/C(=N/N=C2/NC(=O)CS2)NC1=O (stereo not drawn) | 25.1%
68 | Cc1occc1C(=O)NNC(=O)C1CCCCC1 | 20.4%
69 | COc1ccccc1NC(=O)Cc1csc(NC(=O)c2ccccc2)n1 | 5.9%
70 | Cc1ccc(NC(=O)c2ccc(N/N=C/c3cccc(O)c3)c([N+](=O)[O-])c2)cc1 | 5.1%
71 | O=C1NC(=S)S/C1=C\c1ccc(SCc2ccccc2)o1 | 80.4% (active)
72 | C=CC[n+]1ccc(/C=C2\C=Cc3cc(C)ccc3N2CC)c2ccccc21 | 64.5% (active)
73 | CSc1ccc(/C=C/c2ccc3cccc(O)c3n2)cc1 | -33.5%
74 | N#Cc1c2ccc(OCC(N)=O)cc2n2ccccc12 | 65.3% (active)
75 | O=[N+]([O-])C1=CC=C2C(=NC3(CCCCC3)N2O)C1=NCCO | 81.4% (active)
76 | COc1ccc(C2=NN(C(=O)CSc3nnc(C)n3C)C(c3ccco3)C2)cc1 (stereo not drawn) | -23.9%
77 | CCOC(=O)Cc1csc(NC(=O)c2c(O)c3ccccc3n(C)c2=O)n1 | 7.5%
78 | COc1cccc(/C=N/NC(=O)C(=O)N/N=C/c2cccc(OC)c2OC)c1OC | -0.6%
79 | N#Cc1cc(-c2ccccc2)c[nH]c1=O | 6.1%
80 | CCS(=O)(=O)c1ccc2oc(Nc3ccc(OC)cc3)nc2c1 | -4.5%
81 | O=C(N/N=C/c1ccc(N2CCOCC2)o1)c1cccc(C(F)(F)F)c1 | -5.7%
82 | CCOc1ccc(C(O)C(CN2CCOCC2)c2ccccc2)cc1 (stereo not drawn) | -4.1%
83 | O=C(CSc1ccccc1)Nc1nnc(COc2ccc(Cl)cc2)s1 | 71.7% (active)
84 | N#CC(C(=O)NC1CCCCC1)c1nc2ccccc2nc1N1CCN(c2ccc(F)cc2)CC1 (stereo not drawn) | 7.4%
85 | O=C(c1ccc(F)cc1)c1c[nH]c(C(=O)NCCCN2CCOCC2)c1 | 4.5%
86 | CC(Sc1nncn1C)C(=O)Nc1nnc(-c2ccccc2)s1 (stereo not drawn) | 8.5%
87 | COc1cc2c(cc1OC)C1=C(C#N)CN(C3CCCCC3)CN1CC2 | 27.4%
88 | O=C(CCNc1ccc(Cc2ccncc2)cc1)c1cccc([N+](=O)[O-])c1 | 43.5%

Row | SMILES | inhibition
89 | CCNC(=O)c1sc(=S)n(CC)c1N | 6.5%
90 | COc1ccc(/C=C2\CC/C(=C\c3ccc(OC)c(OC)c3)C2=O)cc1OC | 25.9%
91 | Oc1ccc(CN2CCCCC2)c2cccnc12 | 43.3%
92 | CC(C)c1nc(SCC(=O)c2ccccc2)c2c(=O)n(C)c(=O)n(C)c2n1 | 5.8%
93 | Cc1cccc(NC(=O)CSc2nnc(-c3n[nH]c4ccccc34)o2)c1 | 17.6%
94 | Oc1ccc(/C=N/NC(=S)Nc2cccnc2)cc1O | 43.5%
95 | Cc1cc(/N=C/N(C)C)on1 | 4.8%
96 | COc1ccc(Cl)cc1-n1c(N)c(C(N)=O)sc1=S | 22.6%
97 | CC(C)NC(=O)c1onc(CSc2ccc(F)cc2)c1C(=O)O | -5.1%
98 | CCC(C)(C)NC(=O)C(OC(=O)c1ccco1)c1ccccc1OC (stereo not drawn) | 14.2%
99 | CCOC(=O)c1sc(NC(=O)CSc2nc(C)cc(C)n2)c(C#N)c1C | 4.2%
100 | COc1cc(O)c2c(c1)OC(c1ccc(O)cc1)CC2=O (stereo not drawn) | -1.3%
101 | N#CCc1c(C#N)c(N)nc(N2CCN(c3ccc(F)cc3)CC2)c1C#N | 2.2%
102 | O=S1(=O)Nc2c(ccc3cccnc23)-c2ccccc21 | 62% (active)
103 | CC(=O)Nc1c(O)c2ccccc2[nH]c1=O | 20.2%
104 | N#Cc1c(N2CCN(c3ccc(F)cc3)CC2)nc(N)c2c(N)nc3c(c12)CC(=O)N3C1CC1 | 56.9% (active)
105 | CC1=C/C(=N\OS(=O)(=O)c2ccccc2)C(C)=CC1=O | 106% (active)
106 | CCOc1ccccc1N(C(=O)c1ccco1)C(C(=O)NC1CCCC1)c1cccnc1 (stereo not drawn) | 5.1%
107 | COCc1cc(CN2CCN(C)CC2)c(O)c2ncccc12 | 36.7%
108 | CN(C)/C=C1\Oc2ccc3ccccc3c2C1=O | 86.5% (active)
